Assay results: the supplement of paper PMC8728848
The sample as a whole holds a higher share of the strongest signals than the screen did.

Assays:
Assay in all cases: glycan array binding signal (z-score within array); higher = stronger binding
Conditions in all cases: glycan notation: IUPAC condensed, linker removed
[1] = molecular target: Fuc(a1-2)Gal(b1-3)GalNAc(b1-4)[Neu5Ac(a2-3)]Gal(b1-4)Glc
Outline: (§1)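 Glycan array binding is given as a within-array Z-score, which can be read as non-binding when negative. The arrays, 3228 of them, came from the Consortium for Functional Glycomics database and were retained only where the protein sequence was available. Z-scores were averaged across arrays of the same protein sequence at different concentrations or buffers and across linkers.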

Fuc(a1-2)Gal(b1-4)Glc6S = molecular target: Fuc(a1-2)Gal(b1-4)Glc6S
Outline: as §1

Fuc(a1-2)Gal(b1-4)GlcNAc = molecular target: Fuc(a1-2)Gal(b1-4)GlcNAc
Outline: as §1

[2] = molecular target: Fuc(a1-2)Gal3S(b1-4)GlcNAc
Outline: as §1

[3] = molecular target: Fuc(a1-2)[Gal(a1-3)]Gal(b1-3)GlcNAc(b1-3)GalNAc
Outline: as §1

[4] = molecular target: Fuc(a1-2)[Gal(a1-3)]Gal(b1-3)GlcNAc(b1-6)GalNAc
Outline: as §1

[5] = molecular target: Fuc(a1-2)[Gal(a1-3)]Gal(b1-4)Glc
Outline: as §1

[6] = molecular target: Fuc(a1-2)[Gal(a1-3)]Gal(b1-4)GlcNAc(b1-2)Man(a1-3)[Fuc(a1-2)[Gal(a1-3)]Gal(b1-4)GlcNAc(b1-2)Man(a1-6)]Man(b1-4)GlcNAc(b1-4)[Fuc(a1-6)]GlcNAc
Outline: as §1

[7] = molecular target: Fuc(a1-2)[GalNAc(a1-3)]Gal(b1-3)GlcNAc(b1-3)GalNAc
Outline: as §1

[8] = molecular target: Fuc(a1-2)[GalNAc(a1-3)]Gal(b1-4)GlcNAc(b1-3)GalNAc
Outline: as §1

[9] = molecular target: Fuc(a1-2)[GalNAc(a1-3)]Gal(b1-4)GlcNAc(b1-6)GalNAc
Outline: as §1

[10] = molecular target: Fuc(a1-2)[GalNAc(a1-3)]Gal(b1-4)[Fuc(a1-3)]GlcNAc(b1-3)GalNAc
Outline: as §1

[11] = molecular target: Fuc(a1-3)[Gal(b1-4)]GlcNAc(b1-3)Gal(b1-3)[Fuc(a1-4)]GlcNAc
Outline: as §1

[12] = molecular target: Fuc(a1-3)[Gal3S(b1-4)]GlcNAc6S
Outline: as §1

[13] = molecular target: Fuc(a1-3)[GalNAc(b1-4)]GlcNAc
Outline: as §1

Gal(a1-4)GlcNAc = molecular target: Gal(a1-4)GlcNAc
Outline: as §1

Gal(b1-3)Gal = molecular target: Gal(b1-3)Gal
Outline: as §1

Gal(b1-3)Gal(b1-4)GlcNAc = molecular target: Gal(b1-3)Gal(b1-4)GlcNAc
Outline: as §1

[14] = molecular target: Gal(b1-3)GalNAc(b1-4)Gal(b1-4)Glc
Outline: as §1

Gal(b1-3)GlcNAc = molecular target: Gal(b1-3)GlcNAc
Outline: as §1

[15] = molecular target: Gal(b1-3)GlcNAc(b1-6)Gal(b1-4)GlcNAc
Outline: as §1

[16] = molecular target: Gal(b1-4)GlcNAc(b1-2)[Gal(b1-4)GlcNAc(b1-4)]Man(a1-3)[Gal(b1-4)GlcNAc(b1-2)Man(a1-6)]Man(b1-4)GlcNAc(b1-4)GlcNAc
Outline: as §1

[17] = molecular target: Gal(b1-4)GlcNAc(b1-2)[Gal(b1-4)GlcNAc(b1-6)]Man(a1-6)[Gal(b1-4)GlcNAc(b1-2)Man(a1-3)]Man(b1-4)GlcNAc(b1-4)GlcNAc
Outline: as §1

[18] = molecular target: Gal(b1-4)GlcNAc(b1-3)Gal(b1-4)GlcNAc(b1-3)Gal(b1-4)GlcNAc(b1-3)Gal(b1-4)GlcNAc(b1-3)Gal(b1-4)GlcNAc(b1-2)Man(a1-3)[Gal(b1-4)GlcNAc(b1-3)Gal(b1-4)GlcNAc(b1-3)Gal(b1-4)GlcNAc(b1-3)Gal(b1-4)GlcNAc(b1-3)Gal(b1-4)GlcNAc(b1-2)Man(a1-6)]Man(b1-4)GlcNAc(b1-4)[Fuc(a1-6)]GlcNAc
Outline: as §1

[19] = molecular target: Gal(b1-4)GlcNAc(b1-3)Gal(b1-4)GlcNAc(b1-3)Gal(b1-4)GlcNAc(b1-3)Gal(b1-4)GlcNAc(b1-3)Gal(b1-4)GlcNAc(b1-2)[Gal(b1-4)GlcNAc(b1-3)Gal(b1-4)GlcNAc(b1-3)Gal(b1-4)GlcNAc(b1-3)Gal(b1-4)GlcNAc(b1-3)Gal(b1-4)GlcNAc(b1-6)]Man(a1-6)[Gal(b1-4)GlcNAc(b1-3)Gal(b1-4)GlcNAc(b1-3)Gal(b1-4)GlcNAc(b1-3)Gal(b1-4)GlcNAc(b1-3)Gal(b1-4)GlcNAc(b1-2)Man(a1-3)]Man(b1-4)GlcNAc(b1-4)[Fuc(a1-6)]GlcNAc
Outline: as §1

[20] = molecular target: Gal(b1-4)GlcNAc(b1-3)[Fuc(a1-3)GlcNAc(b1-6)]Gal(b1-4)Glc
Outline: as §1

Gal3S(b1-4)Glc = molecular target: Gal3S(b1-4)Glc
Outline: as §1

[21] = molecular target: Gal3S(b1-4)[Fuc(a1-3)]Glc6S
Outline: as §1

Gal4S(b1-4)GlcNAc = molecular target: Gal4S(b1-4)GlcNAc
Outline: as §1

[22] = molecular target: GalNAc(a1-3)GalNAc(b1-3)Gal(a1-4)Gal(b1-4)GlcNAc
Outline: as §1

[23] = molecular target: GalNAc(b1-3)Gal(a1-4)Gal(b1-4)GlcNAc(b1-3)Gal(b1-4)Glc
Outline: as §1

[24] = molecular target: GlcNAc(a1-4)Gal(b1-4)GalNAc
Outline: as §1

[25] = molecular target: GlcNAc(a1-4)Gal(b1-4)GlcNAc(b1-3)Gal(b1-4)Glc
Outline: as §1

[26] = molecular target: GlcNAc(b1-2)[GlcNAc(b1-4)]Man(a1-3)[GlcNAc(b1-2)Man(a1-6)]Man(b1-4)GlcNAc(b1-4)GlcNAc
Outline: as §1

[27] = molecular target: GlcNAc(b1-3)Gal(b1-4)GlcNAc(b1-2)[GlcNAc(b1-3)Gal(b1-4)GlcNAc(b1-6)]Man(a1-6)[GlcNAc(b1-3)Gal(b1-4)GlcNAc(b1-2)Man(a1-3)]Man(b1-4)GlcNAc(b1-4)GlcNAc
Outline: as §1

[28] = molecular target: GlcNAc(b1-4)Gal(b1-4)GlcNAc
Outline: as §1

Man(a1-3)[Man(a1-6)]Man = molecular target: Man(a1-3)[Man(a1-6)]Man
Outline: as §1

[29] = molecular target: Neu5Ac(a2-3)Gal(b1-3)GalNAc(b1-4)[Neu5Ac(a2-8)Neu5Ac(a2-3)]Gal(b1-4)Glc
Outline: as §1

[30] = molecular target: Neu5Ac(a2-3)Gal(b1-3)GlcNAc(b1-2)Man(a1-3)[Neu5Ac(a2-3)Gal(b1-3)GlcNAc(b1-2)Man(a1-6)]Man(b1-4)GlcNAc(b1-4)GlcNAc
Outline: as §1

[31] = molecular target: Neu5Ac(a2-3)Gal(b1-3)GlcNAc(b1-3)GalNAc
Outline: as §1

[32] = molecular target: Neu5Ac(a2-3)Gal(b1-3)[Fuc(a1-4)]GlcNAc
Outline: as §1

[33] = molecular target: Neu5Ac(a2-3)Gal(b1-3)[GlcNAc(b1-6)]GalNAc
Outline: as §1

[34] = molecular target: Neu5Ac(a2-3)Gal(b1-3)[Neu5Ac(a2-6)]GalNAc
Outline: as §1

[35] = molecular target: Neu5Ac(a2-3)Gal(b1-4)GlcNAc(b1-2)Man(a1-3)[Neu5Ac(a2-3)Gal(b1-4)GlcNAc(b1-2)Man(a1-6)]Man(b1-4)GlcNAc(b1-4)[Fuc(a1-6)]GlcNAc
Outline: as §1

[36] = molecular target: Neu5Ac(a2-3)Gal(b1-4)GlcNAc(b1-2)[Neu5Ac(a2-3)Gal(b1-4)GlcNAc(b1-6)]Man(a1-6)[Neu5Ac(a2-3)Gal(b1-4)GlcNAc(b1-2)Man(a1-3)][GlcNAc(b1-4)]Man(b1-4)GlcNAc(b1-4)GlcNAc
Outline: as §1

[37] = molecular target: Neu5Ac(a2-3)Gal(b1-4)GlcNAc(b1-3)Gal(b1-4)GlcNAc(b1-3)GalNAc
Outline: as §1

[38] = molecular target: Neu5Ac(a2-3)Gal(b1-4)[Fuc(a1-3)]GlcNAc(b1-2)Man
Outline: as §1

[39] = molecular target: Neu5Ac(a2-6)Gal(b1-4)GlcNAc(b1-2)Man(a1-3)[Man(a1-6)]Man(b1-4)GlcNAc(b1-4)GlcNAc
Outline: as §1

[40] = molecular target: Neu5Ac(a2-6)Gal(b1-4)GlcNAc(b1-2)Man(a1-6)[Man(a1-3)]Man(b1-4)GlcNAc(b1-4)GlcNAc
Outline: as §1

[41] = molecular target: Neu5Ac(a2-6)Gal(b1-4)GlcNAc(b1-6)[Gal(b1-3)]GalNAc
Outline: as §1

[42] = molecular target: Neu5Ac(a2-8)Neu5Ac(a2-3)Gal(b1-4)Glc
Outline: as §1

[43] = molecular target: Neu5Ac(a2-8)Neu5Ac(a2-8)Neu5Ac(a2-3)Gal(b1-4)Glc
Outline: as §1

Neu5Ac(b2-6)GalNAc = molecular target: Neu5Ac(b2-6)GalNAc
Outline: as §1

[44] = molecular target: Neu5Gc(a2-8)Neu5Gc(a2-6)Gal(b1-4)GlcNAc
Outline: as §1

B1: Pwp1 (Candida glabrata) (protein)
chain: MGSSHHHHHHSSGLVPRGSHMASANPISITNVCQFPDNWARTAGFQATTVRLGLTIASNTYKELLNYPGLFNFATQKATVTQPNFSISGFPFFTGLYGLTVWPINLLVELQGYFVPPESGNYTFTLQGSDDAAILFFANPSTFACGSQNDWPQPREADITVTDTLVPSRTLYLVKGVAYPIRIAYYNGSGDGKLNVSFKDPSGTTHTDWKGYVWQYSNTCSTCTYT
glycan array binding signal (z-score) [1]: 2.14
glycan array binding signal (z-score) (Fuc(a1-2)Gal(b1-4)Glc6S): -0.871
glycan array binding signal (z-score) (Fuc(a1-2)Gal(b1-4)GlcNAc): 0.296
glycan array binding signal (z-score) [2]: 0.714
glycan array binding signal (z-score) [3]: 0.778
glycan array binding signal (z-score) [4]: 0.51
glycan array binding signal (z-score) [5]: -0.087
glycan array binding signal (z-score) [6]: 0.301
glycan array binding signal (z-score) [7]: 2.44
glycan array binding signal (z-score) [8]: 2.36
glycan array binding signal (z-score) [9]: 0.906
glycan array binding signal (z-score) [10]: -0.825
glycan array binding signal (z-score) [11]: 3.12
glycan array binding signal (z-score) [12]: 1.94
glycan array binding signal (z-score) [13]: -1.67
glycan array binding signal (z-score) (Gal(a1-4)GlcNAc): 0.974
glycan array binding signal (z-score) (Gal(b1-3)Gal): 0.861
glycan array binding signal (z-score) (Gal(b1-3)Gal(b1-4)GlcNAc): -0.314
glycan array binding signal (z-score) [14]: 1.92
glycan array binding signal (z-score) (Gal(b1-3)GlcNAc): 0.448
glycan array binding signal (z-score) [15]: -1.46
glycan array binding signal (z-score) [16]: -0.345
glycan array binding signal (z-score) [17]: 0.454
glycan array binding signal (z-score) [18]: -0.637
glycan array binding signal (z-score) [19]: -3.11
glycan array binding signal (z-score) [20]: -1
glycan array binding signal (z-score) (Gal3S(b1-4)Glc): 0.803
glycan array binding signal (z-score) [21]: -0.627
glycan array binding signal (z-score) (Gal4S(b1-4)GlcNAc): 0.267
glycan array binding signal (z-score) [22]: -0.037
glycan array binding signal (z-score) [23]: 1.77
glycan array binding signal (z-score) [24]: -1.74
glycan array binding signal (z-score) [25]: 1.72
glycan array binding signal (z-score) [26]: 0.374
glycan array binding signal (z-score) [27]: 0.839
glycan array binding signal (z-score) [28]: -2.23
glycan array binding signal (z-score) (Man(a1-3)[Man(a1-6)]Man): -1.51
glycan array binding signal (z-score) [29]: 0.23
glycan array binding signal (z-score) [30]: 1.89
glycan array binding signal (z-score) [31]: 0.585
glycan array binding signal (z-score) [32]: -1.74
glycan array binding signal (z-score) [33]: 3.78
glycan array binding signal (z-score) [34]: 0.612
glycan array binding signal (z-score) [35]: 0.747
glycan array binding signal (z-score) [36]: 2.29
glycan array binding signal (z-score) [37]: 0.411
glycan array binding signal (z-score) [38]: -1.41
glycan array binding signal (z-score) [39]: -0.785
glycan array binding signal (z-score) [40]: 0.335
glycan array binding signal (z-score) [41]: -1.62
glycan array binding signal (z-score) [42]: 0.642
glycan array binding signal (z-score) [43]: -0.355
glycan array binding signal (z-score) (Neu5Ac(b2-6)GalNAc): 1.13
glycan array binding signal (z-score) [44]: 1.17
